# Among all 190,000 compounds or so, about 930 (0.49%) were called active. The list shows a part of the results. Entries with a potency or affinity are not part of this list. Values without a mark were called inactive.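 The calls were made as follows: active = z-score of insulin promoter reporter brightness in nuclei below -3 at 5 µM, with at least 500 cells counted; inconclusive = wells with under 500 cells, flagged as toxic or sparse; inactive = the rest.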
# Assay: insulin promoter down-regulators in MIN6 cells, imaging, high-content screening, mouse beta cells (AID 1628)
# Conditions: MIN6 insulin promoter GFP reporter, at 5 µM, stronger effect = lower value
row,SMILES,z-score
1,CC(=Nc1ccc(C)cc1C)c1sc2ccccc2c1O,3.96
2,Cc1c(NC(=O)CN2CCN(c3ccc([N+](=O)[O-])cc3)CC2)c(=O)n(-c2ccccc2)n1C,-3.45 (active)
3,CCOC(=O)c1ccccc1NC(=O)c1ccc2c(=O)n3c(nc2c1)CCCCC3,-3.69 (active)
4,CN1c2ccccc2N(C)C1c1c(O)ccc2ccccc12,1
5,CCc1cc(C(=O)Cc2cnn(-c3ccccc3)c2)c(O)cc1O,0.58
6,CC(=O)Nc1ccc(N2CCc3c(C)c(C#N)c4nc5ccccc5n4c32)cc1,3.8
7,N#C/C(=C/c1ccc(N2CCCCC2)o1)c1cccc(F)c1,14.6
8,COC(=O)c1[nH]c2cccc(Cl)c2c1NC(=O)CN(C)C1CCCCC1,3.5
9,CCOC(=O)N1CCC(NC(=O)c2cc(C(=O)Nc3ccc(OC)c(OC)c3)ccc2CO)CC1,3.42
10,COc1ccc2cc(/C(C)=N/NC(=S)Nc3cc(S(=O)(=O)N4CCOCC4)ccc3N3CCOCC3)ccc2c1,-3.25 (active)
11,COc1ccc(C2C=C(c3cccs3)Nc3nc(CCCO)nn32)cc1 (stereo not drawn),5.85
12,CCCn1c(SCC(=O)NC2CCCCC2)nnc1-c1ccncc1,3.06
13,Cc1cccc(NC(=O)/C=C/c2ccc([N+](=O)[O-])s2)c1,9.92
14,CCOC(=O)c1ccc(Nc2ccc(-c3ccc(OC)c(OC)c3)nn2)cc1,-3.46 (active)
15,CCN(CC)c1ccc(/C=N/NC(=O)c2cccc(S(=O)(=O)N3CCOCC3)c2)c(O)c1,-6.39 (active)
16,O=C(COC(=O)c1ccco1)NCC1CCCO1 (stereo not drawn),3.04
17,O=C1CC(=O)C(n2cncn2)C(c2ccc(Cl)cc2)C1 (stereo not drawn),-5.08 (active)
18,Cc1noc(/C=C/c2ccc(-c3ccccc3Cl)o2)c1[N+](=O)[O-],8.03
19,CCOc1ccc(C(=O)O)cn1,0.1
20,C=CCN1C(=O)c2cccc3c(N4CCCCC4)ccc(c23)C1=O,5.61
21,CCOC(=O)N1CCN(S(=O)(=O)c2ccc3c(c2)oc(=O)n3C)CC1,3.1
22,COC1OC(CO)C(O)C(O)C1O (stereo not drawn),-0.58
23,CCCNC(=O)Cn1c(-c2ccc(F)cc2)cc(C(=O)OCC)c1C,0.89
24,CCC(=O)c1ccc(O)c(OC)c1,-1.5

row,SMILES,z-score
1,C=C(C)Cn1c(CCCNC(=O)CC)nc2ccccc21,0.76
2,Cc1ccc(S(=O)(=O)Nc2ccc(=O)n(Cc3ccc(Cl)c(Cl)c3)c2)cc1,3.26
3,COc1ccc(Cl)cc1NC(=O)CN(C)C(=O)COc1ccccc1F,4.38
4,CS(=O)(=O)ON=C1CCN(S(=O)(=O)c2ccccc2)CC1,3.51
5,COC(=O)c1ccc(COc2ccc3c(C)c(C)c(=O)oc3c2)o1,3.49
6,c1ccc2c(c1)[nH]c1c(N3CCC4(CC3)OCCO4)ncnc12,-4.74 (active)
7,CCN(CC)CCCC(C)Nc1c2ccc(Cl)cc2nc2ccc(OC)cc12 (stereo not drawn),12.4
8,COc1c2c(nc3ccccc13)OC(C(C)(O)COC(C)=O)C2 (stereo not drawn),3.26
9,COC(=O)c1cc(NC(=O)c2cccc(Cl)c2)c(=O)oc1/C=C/Nc1cc(C)cc(C)c1,14.9
10,Cc1sc2ncnc(Sc3ccccc3C(=O)Nc3ccc(Br)cc3)c2c1C,-5.49 (active)
11,O=C1S/C(=C/c2ccc(N3CCOCC3)o2)C(=O)N1Cc1c(F)cccc1Cl,3.83
12,O=C(NCCc1ccc(Cl)cc1)c1cccs1,1.56
13,CCC(CC)COC(=O)C(C#N)c1nc2ccccc2nc1N1CCN(CC)CC1 (stereo not drawn),-3.84 (active)
14,COCCN(C(=S)Nc1ccc(C)cc1C)C(C)c1cccs1 (stereo not drawn),1.14
15,Nc1c(C(=O)NCCc2ccccc2)sc2nc(N3CCOCC3)c3c(c12)CCCC3,-3.11 (active)
16,COc1ccc(-c2ccc(-c3nnc(Cc4ccc(OC)c(OC)c4)o3)cc2)cc1,-4.88 (active)
17,O=C(/C=C/c1ccc2ccccc2n1)c1cc(Br)ccc1O,4.36
18,CCC(=O)Nc1ccc(C(=O)Cn2ncc(Cl)c(Cl)c2=O)cc1,-3.05 (active)
19,O=C(Nc1ccc(N2CCN(C(=O)c3ccccc3)CC2)c(Cl)c1)c1ccc(Br)o1,-3.01 (active)
20,COc1ccccc1N1CCN(Cc2nc(N)nc(Nc3ccccc3)n2)CC1,-3.17 (active)
21,O=C(c1ccco1)N1CCN(C(=O)c2cc3sccc3n2Cc2ccccc2)CC1,-3.22 (active)
22,O=C(NCc1ccc(F)cc1)C1CCCN(S(=O)(=O)c2cccnc2)C1 (stereo not drawn),3.46
23,CCCS(=O)(=O)N1CCC(C(=O)N2CCOCC2)CC1,4.02
24,O=S(=O)(c1cccs1)N1CCCc2ccccc21,-3.97 (active)
